Growth data for 40 compounds are collected here from PubChem BioAssay (NCI).

“And” between values parts separate entries of the source, which are not always exact repeats. Equal values may be shown once. The panel holds about 83,000 compounds, 20% with a hit somewhere; the sample as a whole holds those more often.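 Values shown are percent growth following 48 h exposure of cells in 96-well plates to a single concentration of compound; below 10 was considered active.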 The source made the active and inactive calls.

This test relates to SK-MEL-2 melanoma. As to the kind of experiment: NCI-60 one-dose screen, 48 h (100 = growth as untreated, 0 = no growth, -100 = all killed). The following applies: 10 µM unless noted. As to the method:
Growth inhibition of the SK-MEL-2 human tumor cell line is measured as a screen for anti-cancer activity. Cells are grown in 96 well plates and exposed to the test compound for 48 hours. Compounds are tested at a single concentration, which is 10^-5 M for most compounds. The reported endpoint is percent growth (GI% or GIPRCNT), where numbers from 0 - 100% represent growth inhibition, and numbers from -100% - 0 represent cell death. For example, a value of 40 represents 60% growth inhibition. A value of 0 means no net growth occurred over the course of the experiment. A value of -40 indicates 40% of cells at the beginning of the experiment died by the end of the experiment. A value of -100 means all cells are dead at the end of the experiment.
NCI-60 Human Tumor Cell Lines Screen was performed using the standard one-dose NCI protocol, which is described in more detail at https://dtp.cancer.gov/discovery_development/nci-60/default.htm.
Compounds with GIPRCNT values below 10 were considered active. Activity score was based on GIPRCNT using the following formula: […]
Score is 0 for GIPRCNT values of 100 or above, 50 for GIPRCNT values of 0, and 100 for GIPRCNT values of -100.
`Fc1ccc(Nc2nnc(-c3c[nH]c4ccccc34)o2)cc1`: the growth is 96.7% (inactive).

For `O=C(N/N=C/c1ccc(-c2cccc([N+](=O)[O-])c2)s1)c1[nH]c2ccc(Br)cc2c1-c1ccccc1`, the growth was 84.4% (inactive). In the case of `C[C@@H]1CN(c2ccc3ncc(C#Cc4cncc(C(=O)Nc5ccc(CN6CCN(C)CC6)c(C(F)(F)F)c5)c4)n3n2)C[C@@H](C)O1` it was -88.4% (active). In the case of `CC(C)(C)OC(=O)N1C/C(=C\c2ccc(F)cc2)C(=O)/C(=C/c2ccc(F)cc2)C1` it was -36.4% (active); in that of `Cn1cc(-c2cc(N)n3nc(-c4c[nH]c5ccc(F)cc45)cc3n2)c2cc(Br)cnc21`, 87.3% (inactive).

In the case of `COc1ccc2nc(NC(=O)c3ccc(N(C)C)cc3)sc2c1`, the growth is 88.8% (inactive).

In the case of `CN(C)C(=O)c1cc(-c2ccc3ncnc(N4CCc5cc(F)c(Cl)cc54)c3c2)cnc1N`, the growth was -86% (active).

Regarding `CCOC(=O)c1ccc(NC(=S)NC(=O)c2ccc(NC(=O)C(C)C)cc2OC)cc1`, the growth is 48.5% (inactive). As for `CCc1ccccc1NC(=O)N/C(N)=N/c1nc2ccccc2s1`, the growth is 10.6% (inactive).

Turning to `O=C(NN1C(=O)/C(=C/C=C/c2ccc([N+](=O)[O-])o2)SC1=S)c1ccc([N+](=O)[O-])cc1`, the growth is -89.8% (active). For `Cc1ccc(-c2cc(-c3ccccc3)[nH]c(=O)c2C#N)cc1` the value was 95.5% (inactive); for `O=C1CCC(N2C(=O)c3cccc(NCCOCCOCCOCCC(=O)NCCCC(=O)NC(c4ccc5c(c4)OCO5)c4cc(Cl)c5cccnc5c4O)c3C2=O)C(=O)C1` (stereo not given), -5.74% (active). In the case of `CCOc1ccccc1NC(=O)N/C(N)=N/c1nc2ccccc2s1` it was 38.7% (inactive); in that of `O=C(CSc1nnc(-c2ccc(-c3nc4ccccc4[nH]3)cc2)o1)Nc1ccc(Br)cc1`, 41.4% (inactive). Consider `O=C1Nc2ccc(F)cc2/C1=C/C(=O)c1cc2ccccc2oc1=O`, for which the growth was 102% (inactive).

As to `N#Cc1c(NC(=O)N2CCOCC2)n(-c2ccc(OC(F)(F)F)cc2)c2cc(F)ccc12`, the growth is 94% (inactive).

Take `CS(=O)(=O)c1ccc(-n2nc(C(=O)NCc3ccccc3)cc2-c2ccc(Cl)cc2)cc1`: the growth was 92.9% (inactive).

`COc1ccc(C(=O)C[n+]2cccc3c4ccccc4ccc32)cc1`: the growth is 56.3% (inactive). In the case of `COc1ccc(Nc2nnc(-c3c[nH]c4ccccc34)o2)cc1` it was 92% (inactive). For `O=C(O)CC1S/C(=N/N=C/c2nc3ccccc3s2)NC1=O` (stereo not given) the value was 116% (inactive).

On to `COc1ccc2[nH]c(=O)c(CSc3ccccc3Nc3nccc(-c4ccc5c(c4)OCO5)n3)cc2c1`, for which the growth was 95.6% (inactive). In the case of `ClC(Cn1ncc2c(Nc3cccc(Br)c3)nc(SCCN3CCOCC3)nc21)c1ccc(Br)cc1` (stereo not given) it was -11.9% (active); in that of `CCCSc1nnc(-c2c(C)nc3sccn23)o1`, 104% (inactive); in that of `Cc1ccccc1Nc1nnc(-c2c[nH]c3ccccc23)o1`, -10.8% (active). In the case of `CN1CCN(c2ccc3c4c(cccc24)C(=O)N(c2cccc(-c4nn(-c5ccccc5)cc4-c4nc5ccccc5s4)c2)C3=O)CC1` it was 120% (inactive); in that of `CCCSc1nnc(-c2sc3nc4ccccc4n3c2C)o1`, 105% (inactive); in that of `Clc1ccc(CNc2nc(SCCN3CCOCC3)nc3c2cnn3CC(Cl)c2ccc(Br)cc2)cc1` (stereo not given), 33.6% (inactive).

In the case of `CS(=O)(=O)Nc1cccc(-n2c(COc3ccc(OC(F)(F)F)cc3)nc3ccccc32)c1`, the growth is 86% (inactive) and 110% (inactive). `Cn1cc(-c2cc(N)n3nc(-c4c[nH]c5ccccc45)cc3n2)c2cc(F)ccc21`: the growth was 51.6% (inactive).

For the compound `Cc1nc(Nc2ccccn2)sc1C1=NNC(c2ccccc2F)C1` (stereo not given), the growth is 62.1% (inactive). In the case of `O=C(CSc1nnc(-c2ccc(-c3nc4ccc(Cl)cc4[nH]3)cc2)o1)Nc1ccc(Br)cc1` it was 5.03% (active); in that of `CC1=NN(C2=NC(=O)C(CC(=O)Nc3ccccc3C(F)(F)F)S2)C(c2ccc(N(C)C)cc2)C1` (stereo not given), 65.2% (inactive). In the case of `Nc1nn2c(-c3cc4cc(Br)ccc4oc3=O)ccnc2c1N=Nc1ccc(S(N)(=O)=O)cc1` it was 94.6% (inactive); in that of `COc1ccc(/C=C/c2nc3ccccc3c(=O)n2CC(=O)Nc2ccccc2)cc1`, 81.2% (inactive); in that of `COc1ccc(-c2nc3ccccc3n2CC(=O)N=Nc2c(O)[nH]c3ccc(OC)cc23)cc1`, 23.9% (inactive). For `CC1=C(C(=O)OCc2ccccc2)C(c2ccc(N(C)C)cc2)n2c(nc3ccccc32)N1` (stereo not given) the value was 96.5% (inactive); for `Fc1cccc(CNc2nc(SCCN3CCOCC3)nc3c2cnn3CC(Cl)c2ccc(Br)cc2)c1` (stereo not given), 13.5% (inactive). Regarding `Nc1ccc(-c2ccc3ncnc(N4CCc5cc(F)c(Cl)cc54)c3c2)cn1`, the growth was 29% (inactive). As for `FC(F)(F)CN1CCN(CCn2c(C(F)(F)F)cc3c(Cl)ncnc32)CC1`, the growth is -89.4% (active). For the compound `COc1cc(/C=N/NC(=O)c2ccc(OCc3nc4ccc(C)cc4[nH]3)cc2)cc(OC)c1OC`, the growth is 68.1% (inactive).
